# Experimental data published in PubChem BioAssay (Tox21).
# Results filed as inconclusive are left out. A number with no mark means an inactive call. The source made the active and inactive calls. Calls follow the shape of the dose curve; as a rule, active = well fitted cell-killing curve with a large enough effect in the repeat runs; inconclusive = weak or mixed curves, or effect the other way; inactive = flat fitted curve, though single readings scatter.
# Assay: cAMP Responsive Elements (CRE) small molecule antagonists, cell-based qHTS assay: qHTS cell viability counter screen (AID 2060913); also: nearly all actives have a fitted effect of over 40% in size
# Details: CRE-bla HEK293T viability, CellTiter-Glo luminescence, 5 h; series mostly up to 92.4 µM; viability change, negative = cytotoxic: at the top concentration
# Excerpt: U.S. Tox21 Program National Center for Advancing Translational Sciences [NCATS] Division of Preclinical Innovation [DPI] U.S. Environmental Protection Agency [EPA] National Institutes of Environmental Health Sciences [NIEHS] National Toxicology Program [NTP] U.S. Food and Drug Administration [FDA] Tox21 Assay Overview: CREB (cyclic-AMP Responsive Element Binding Protein) is a cellular transcription factor. It binds to certain DNA sequences called cAMP Responsive Elements (CRE) and regulates the transcription of the genes. […] This cell line can be used to find agonists/antagonists of the cyclic AMP signaling pathway. The activation of the report gene under culture conditions can be detected by fluorescence intensity. This cell line has been used to screen the Tox21 10K compound library to identify agonists that induce oxidative stress. The cytotoxicity of the Tox21 compound library against the CRE-bla cell line was tested in parallel by measuring the cell viability using CellTiter-Glo assay (Promega, Madison, WI) in the same wells.
# Tox21 Assay Protocol Summary: CRE-bla Hek 293T cells were suspended in assay medium (DMEM containing 10% dialyzed FBS, 0.1 mM NEAA, 1 mM sodium pyruvate and 25 mM HEPES) and dispensed at 2,000 cells/4 uL /well into 1536-well black wall/clear bottom plates using a Multidrop Combi (ThermoFisher Scientific, Waltham, MA) dispenser. After the assay plates were incubated at 37 C/5% CO2 for 18 hrs, 23 nL of compounds dissolved in DMSO, positive controls or DMSO only was transferred to the assay plate by a pintool workstation (Kalypsys, San Diego, CA), followed by addition of 1 uL of 1.25uM NKH477 (0.25 uM as final concentration) in assay medium using a Flying Reagent Dispenser (Aurora Discovery, San Diego, CA). The plates were incubated at 37 C and 5% CO2 for 3 hrs. Then 1 uL of LiveBLAzer B/G FRET substrate (Invitrogen, Carlsbad, CA) was added to each well using Bioraptr Flying Reagent Dispenser (FRD, Aurora Discovery, San Diego, CA). The plates were incubated at room temperature for 2 h, then fluorescence intensities were measured using an Envision plate reader (PerkinElmer, Shelton, CT) at Excitation 405nm, Emission 460nm and 530nm. The % activity was determined from the ratio of 460nm/530nm. For cell viability readout that measures cytotoxicity, 4 uL /well of CellTiter-Glo reagent was added into the assay plates using Bioraptr FRD. After 30 min incubation at room temperature, the luminescence intensity in the assay plates was measured using a ViewLux (PerkinElmer, Shelton, CT) plate reader.
# % is scaled to controls: 0 for no effect and ±100 for the full control effect.
Structure (SMILES),"viability change, negative = cytotoxic",Potency
CCCCCC1CCC(=O)O1 (stereo not given),-3.2%,
CCCCCCCCCCCCOCC1CO1 (stereo not given),-6.91%,
Cc1cccc(O)c1C,,inactive
c1ccc2cc3c4ccccc4c4ccccc4c3cc2c1,-4.47%,
CCCCCCCCCCCCC1CO1 (stereo not given),-11.4%,
CC1=CC(C)C(C=O)C(C)C1 (stereo not given),10.9%,
CC(S)C(=O)NCC(=O)O (stereo not given),5.94% [at 42.5 µM],
OCCN(CCO)c1cccc(Cl)c1,-1.89%,
CC(=O)c1cccnc1,4.16%,
Cn1c(=O)c2[nH]c(Br)nc2n(C)c1=O,6.35% [at 42.5 µM],
C=C1CC[C@H]2C[C@@H]1C2(C)C,-3.29%,
COc1cc2c(Nc3ccc(Br)cc3F)ncnc2cc1OCC1CCN(C)CC1,-0.808% [at 42.5 µM],
C=CCN1CCc2nc(N)sc2CC1,5.45% [at 42.5 µM],
NS(=O)(=O)c1ccccc1OC(F)(F)F,12.2%,
CCNC(=O)/C=C/c1cccc(Br)c1,-4.02% [at 42.5 µM],
CCCCCCCCOC(C)=O,-1.78%,
NCCNCCNCCNCCN,,inactive
O=C(NCCN1CCOCC1)c1ccc(Cl)cc1,4.15% [at 42.5 µM],
COCC(C)O (stereo not given),,inactive
CC(C)OC(=O)c1ccccc1C(=O)OC(C)C,-3.88%,

Structure (SMILES),"viability change, negative = cytotoxic",Potency
COc1ccc(OC)cc1,,inactive
O=C1OC(=O)c2cccc3cccc1c23,4.63%,
O=C(O)c1cccnc1C(=O)O,-1.42%,
NNc1nc(-c2ccc([N+](=O)[O-])cc2)cs1,-6.32%,
c1ccc(-c2ccc(-c3ccccc3)cc2)cc1,0.929% [at 18.9 µM],
c1ccc2ncccc2c1,,inactive
CCOC(=O)NNc1nncc2ccccc12,,inactive
O=C1CCCCCCCCCCCCCC1,5.79%,
CC[C@]12CCCN3CCc4c(n(c5ccccc45)[C@@](O)(C(=O)OC)C1)[C@@H]32,,inactive
CCCCNC(=O)NS(=O)(=O)c1ccc(N)cc1,,inactive
CC1=C(O)C(=O)CO1,13.4%,
O=c1[nH][nH]c2ccccc12,18.4%,
Oc1ccc(Cl)c2cccnc12,-0.214% [at 42.5 µM],
O=c1ccc2ccccc2o1,,inactive
C=Cc1ccc(OC(C)=O)cc1,2.84%,
CCN(CC)c1cccc(O)c1,-17.3%,
CCC(=O)c1ccc(O)cc1,3.79% [at 42.5 µM],
C=C(C)c1cccc(C(=C)C)c1,3.32%,
O=C(O)c1cc(N=Nc2ccc([N+](=O)[O-])cc2)ccc1O,0.547%,
Nc1cccc(S(=O)(=O)O)c1,-0.003%,
